Screening results (PubChem BioAssay)
Shown are actives, neighbours in structure and some others; about 6.1% of the full set was active somewhere.
D3 ag: D3 dopamine receptor (human) agonism | D3R DiscoveRx beta-arrestin cells, luminescence, 90 min | AID 652048 | 410,000 compounds, 0.58% hits | max activation, % | P35462; in the data active = max activation above about 30%; also: 0% is about no effect
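Agonist mode: compounds and dopamine controls were applied to plated cells for 90 min at 37 degrees C after an overnight attachment at 1500 cells/well. Luminescent read-out followed 30 - 60 minutes at room temperature with DiscoveRx detection reagent.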
D3 antag: blocks the human D3 dopamine receptor | P35462 | D3R cells, DiscoveRx beta-arrestin luminescence, antagonist mode; hits give low values | max response, negative = inhibition, % | 360,000 compounds, 2.5% hits | AID 652054; in the data active = max response below about -50%; inconclusive = no clear call, values can overlap the other calls; also: % is scaled to controls: 0 for no effect and ±100 for the full control effect
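Cells expressing the human receptor were seeded at 1500 cells/well, incubated overnight at 37 degrees C in 5% CO2, then exposed to library compounds with dopamine controls for 90 minutes at 37 degrees C before luminescent detection.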
D1 potentiator: enhances dopamine response at the human D1 receptor; P21728; 360,000 compounds, 0.036% hits; HEK293 TREx D1 cells, calcium flux, dopamine EC20 potentiation; potentiation, % at 10 µM; AID 504651; in the data active = potentiation above about 30%; also: 0% is about no effect
Target sequence (P21728 whole entry, looked up): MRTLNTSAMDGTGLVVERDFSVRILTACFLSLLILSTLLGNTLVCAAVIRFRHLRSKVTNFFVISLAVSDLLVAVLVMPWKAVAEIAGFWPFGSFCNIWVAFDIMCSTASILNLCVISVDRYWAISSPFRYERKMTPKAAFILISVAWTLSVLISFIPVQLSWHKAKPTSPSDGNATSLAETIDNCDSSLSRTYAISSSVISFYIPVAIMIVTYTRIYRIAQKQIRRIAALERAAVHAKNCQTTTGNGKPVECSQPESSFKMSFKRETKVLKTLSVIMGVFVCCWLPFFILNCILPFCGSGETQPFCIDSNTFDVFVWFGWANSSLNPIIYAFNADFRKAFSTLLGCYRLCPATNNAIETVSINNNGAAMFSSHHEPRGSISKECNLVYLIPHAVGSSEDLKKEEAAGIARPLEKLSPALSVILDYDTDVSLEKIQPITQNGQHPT
D1 agonist: activates the human D1 dopamine receptor; HEK293 T-REx D1 cells, calcium flux, agonist mode; P21728; AID 504660; activation, % at 2 µM; 360,000 compounds, 1% hits; in the data active = activation above about 30%; also: 0% is about no effect
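Agonism was scored from calcium flux recorded over 180 s (1 read/s) after pintool compound addition, following a 10-cycle baseline. Cells were inducible force-coupled HEK293 TREx D1, plated overnight at 30 C and loaded with no-wash calcium dye.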
D1 antagonist: antagonists of human D1 dopamine receptor. P21728. HEK293 TREx D1 cells, calcium flux, dopamine EC80; hits give low values. activity change, negative = inhibition, % at 10 µM. 360,000 compounds, 3.2% hits; in the data active = activity change below about -30%; also: % is scaled to controls: 0 for no effect and ±100 for the full control effect
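Calcium flux readout: force-coupled, inducible Hek293 Trex D1 line, cells induced overnight at 30 C with tetracycline, dye-loaded 30–90 min at RT. Antagonism scored against EC80 dopamine challenge given 180 s after compound.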
The depositor's hits bear a star; ? = inconclusive; / = no result given; ! = a repeat was not active.

SMILES	D3 ag	D3 antag	D1 potentiator	D1 agonist	D1 antagonist
CCc1ccc(-n2nc(C)c3c2NC(=O)CSC3c2ccc(OC)cc2OC)cc1 (stereo not drawn)	-20	/	-5	1	0
Cc1cc(-n2c(/C=C/c3ccc(Br)s3)nc3ccccc3c2=O)ccc1Br	1	/	-2	-4	12
O=C(CN1CC=C(c2ccccc2)CC1)Nc1cc(Cl)ccc1Cl	-7	3	4	5	5
CCCCCc1cc(O)c2c(c1)OC(C)(C)c1ccc(C)cc1-2	-16	/	/	/	/
C=CCC1(C(C)CCC)C(=O)N=C(S)NC1=O (stereo not drawn)	-15	/	/	/	/
COc1cc(C)c(CN2CC=C(c3ccc(F)cc3)CC2)cc1C	-10	-76*	-9	1	-6
Cc1[nH]c2ccccc2c1CCNCc1cccnc1	-14	-5	-1	3	2
CN1CCN(c2ccc([N+](=O)[O-])c(Sc3ccccn3)c2)CC1	-36	?	-7	3	-70*
NCCc1cc(O)c(O)cc1O	-10	-68*!	/	/	/
CCOC(=O)C1(c2ccccc2)CCN(CCC(=O)Nc2ccc(OC)cc2)CC1	3	-11	/	/	/
CC(C)CCNC(=O)c1c(N)n(Cc2ccc3c(c2)OCO3)c2nc3ccccc3nc12	35*	22	-6	1	5
COc1ccc(Cc2nccc3cc(OC)c(OC)cc23)cc1OC	5	-19	-3	8	-32*
COc1ccc(OC)c(C[C@H](C)N)c1	9	/	/	/	/
CCOC(=O)C1(c2ccccc2)CCCN(C)CC1 (stereo not drawn)	0	/	/	/	/
COc1ccc2c(c1O)-c1c(OC)c(OC)cc3c1[C@H](C2)N(C)CC3	0	0	-6	0	-63*
COC(=O)c1ccccc1C(=O)OC	-11	/	/	/	/
CC(=O)NC1CCSC1=O (stereo not drawn)	6	/	/	/	/
O=c1[nH]c(=O)n(C2CCCCCC2)c(O)c1C=NC1CCN(Cc2ccccc2)CC1	-15	-58*	-3	1	-28
COC(=O)C1=C(C(=O)OC)SC2(S1)C(C(=O)OC)=C(C(=O)OC)Sc1c2ssc1=O	-10	-96*	/	/	/
CC(O)CN1CCN(CC(=O)[O-])CCN(CC(=O)[O-])CCN(CC(=O)[O-])CC1.[Gd+3] (stereo not drawn)	4	/	/	/	/
Fc1ccc2c(c1)nnn2C1CCN(Cc2ccccc2)CC1	-9	-78*	-20	1	-33*
COc1ccc(CNCCc2ccc3c(c2)OCO3)cc1Br	1	-27	-4	78*	-18
Cc1cccc(NC(=O)Cn2cc(C(=O)c3ccccc3)c3ccccc32)c1	3	/	-3	-2	-5
COc1ccc(CN2CC=C(c3ccc(F)cc3)CC2)cc1Br	-24	-68*	-4	5	-9
Cc1cccc(CSc2nc3c(cc2C#N)CN(C)CC3)c1	-1	-26	-3	1	-4
SMILES	D3 ag	D3 antag	D1 potentiator	D1 agonist	D1 antagonist
CC(=NCCCO)c1c(O)n(Cc2ccccc2)c(=O)[nH]c1=O	-8	-15	-4	1	-10
Cc1[nH]c2ccc(OC(F)(F)F)cc2c1CCNCc1ccc(Cl)cc1	-2	-25	0	41*	-10
COCCN1C(=O)NC(=O)/C(=C\c2ccc(Br)cc2)C1=O	3	5	-6	4	-55*
COc1ccc(CCNC(C)CCc2ccc(OC)cc2)cc1 (stereo not drawn)	-30	-52*	0	0	-5
Cc1ccc(Cn2cccc(C(=O)Nc3ccc4c(c3)OCCO4)c2=O)cc1	2	/	-4	0	/
O=C1NCN(c2ccccc2)C12CCNCC2	-33	-86*	-1	3	-10
Fc1ccc2c(c1)nnn2C1CCN(Cc2nnnn2CCc2ccccc2)CC1	-9	-75*	-7	1	-9
FC(F)(F)c1ccc(CNCCc2ccc3c(c2)OCO3)cc1	-3	-7	-2	35*	4
COC(=O)C1CN(C#N)N(c2ccc(Cl)cc2)C12c1ccccc1-c1ccccc12 (stereo not drawn)	-4	-76*	-8	9	6
Cc1ccccc1CN1CCN(Cc2ccccc2)CC1	-16	?	-8	1	12
CC/C(CC(c1ccccc1)c1c(O)c2ccccc2oc1=O)=N\NC(N)=S (stereo not drawn)	2	1	-12	4	-32*
CN1CCN(c2oc(-c3ccc(COc4ccccc4)o3)nc2C#N)CC1	0	/	-2	-1	-9
O=C1NC(=O)N(c2cccc(Cl)c2)C(=O)/C1=C\c1ccc(Sc2nc3ccccc3[nH]2)o1	-14	-18	2	63*	-5
CN1CCN(c2ccc(S(C)(=O)=O)cc2[N+](=O)[O-])CC1	9	8	5	3	5
O=[N+]([O-])c1ccccc1CN1CC=C(c2ccc(F)cc2)CC1	-17	-68*	-6	3	13
CC1CCN(C(CC(=O)c2ccccc2)C(=O)c2ccccc2)CC1 (stereo not drawn)	-20	-79*	/	/	/
CC(=NCCCO)c1c(O)[nH]c(=O)[nH]c1=O	15	4	2	1	-1
CC(C)NCC(O)c1ccccc1Cl (stereo not drawn)	5	/	/	/	/
CCOc1cccc(CNC2CN3CCC2CC3)c1 (stereo not drawn)	-1	-15	-7	3	-51*
N#Cc1ccc2nc(-c3ccc(CN4CCC(n5c(=O)[nH]c6ccccc65)CC4)cc3)c(-c3ccccc3)nc2c1	-9	-57*	/	/	/
COc1cc(CN2CCN(c3cc(C)ccc3C)CC2)ccc1O	-13	?	-8	7	-89*
Cc1cccc(CN2CC=C(c3noc(CCC(=O)Nc4ccc(C)c(F)c4)n3)CC2)c1	-19	/	-2	11	-13
O=C1CC(N2CC=C(c3ccccc3)CC2)C(=O)N1c1ccc(F)cc1 (stereo not drawn)	-9	-15	0	2	0
O=C(C[C@@H]1NCCC[C@H]1O)Cn1cnc2cc(Br)c(Cl)cc2c1=O	-8	/	/	/	/
Cc1cc(/C=C2\C(=O)NC(=O)N(c3cccc(F)c3)C2=O)c(C)n1-c1cc(C(=O)O)cc(C(=O)O)c1	2	13	-2	1	-6
